Our source for the Potency values is ChEMBL document CHEMBL1201862, “PubChem BioAssay data set” (2004).

Hit rate of the full screen: of about 400,000 compounds, about 2,100 (0.53%) were called active. Not shown: some 14% with an inconclusive outcome. No rule for the calls is given here. This excerpt belongs to a sample that is enriched for actives.

Chain of Ataxin-2 (Homo sapiens) (Q99700 whole entry): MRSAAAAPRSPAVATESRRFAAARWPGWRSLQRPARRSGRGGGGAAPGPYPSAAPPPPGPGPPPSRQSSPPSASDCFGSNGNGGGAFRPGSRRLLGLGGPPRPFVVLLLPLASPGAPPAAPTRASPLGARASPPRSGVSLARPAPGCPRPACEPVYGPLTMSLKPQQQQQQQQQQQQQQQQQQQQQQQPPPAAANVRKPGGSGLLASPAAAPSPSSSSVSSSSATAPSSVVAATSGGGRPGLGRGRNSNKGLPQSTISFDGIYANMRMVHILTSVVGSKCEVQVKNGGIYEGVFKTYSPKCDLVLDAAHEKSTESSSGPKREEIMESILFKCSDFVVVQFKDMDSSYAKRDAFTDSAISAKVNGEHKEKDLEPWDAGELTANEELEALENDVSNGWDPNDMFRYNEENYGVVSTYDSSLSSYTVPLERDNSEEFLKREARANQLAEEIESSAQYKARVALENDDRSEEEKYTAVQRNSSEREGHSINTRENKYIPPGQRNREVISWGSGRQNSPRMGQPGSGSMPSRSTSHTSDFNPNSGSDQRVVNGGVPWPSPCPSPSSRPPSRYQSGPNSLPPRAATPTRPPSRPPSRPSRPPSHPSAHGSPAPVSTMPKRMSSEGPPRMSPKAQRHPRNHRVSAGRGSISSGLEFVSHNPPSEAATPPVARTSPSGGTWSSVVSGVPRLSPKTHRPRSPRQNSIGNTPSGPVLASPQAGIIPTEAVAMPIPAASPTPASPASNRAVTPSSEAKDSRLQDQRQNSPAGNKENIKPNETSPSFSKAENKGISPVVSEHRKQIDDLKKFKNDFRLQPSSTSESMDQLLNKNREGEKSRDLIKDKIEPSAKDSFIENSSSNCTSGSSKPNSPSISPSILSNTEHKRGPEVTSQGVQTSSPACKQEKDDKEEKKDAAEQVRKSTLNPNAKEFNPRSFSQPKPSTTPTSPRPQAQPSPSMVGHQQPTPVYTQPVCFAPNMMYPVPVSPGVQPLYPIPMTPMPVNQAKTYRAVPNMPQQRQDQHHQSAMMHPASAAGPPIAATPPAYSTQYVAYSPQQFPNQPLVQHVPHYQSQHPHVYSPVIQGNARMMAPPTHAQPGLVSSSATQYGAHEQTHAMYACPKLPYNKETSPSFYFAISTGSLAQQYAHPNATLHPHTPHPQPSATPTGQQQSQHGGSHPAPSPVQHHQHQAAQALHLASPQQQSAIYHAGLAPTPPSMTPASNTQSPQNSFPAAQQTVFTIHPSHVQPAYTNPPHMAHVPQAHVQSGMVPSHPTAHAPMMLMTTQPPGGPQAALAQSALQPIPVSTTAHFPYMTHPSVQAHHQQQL

The experiment concerns the target Ataxin-2 (Homo sapiens) (UniProt Q99700). In words: qHTS for Inhibitors of ATXN expression. The class given is functional. A general note: In qHTS, concentration-response curves come from the screen itself.
With `CCCCn1c(SCCN2CCCCC2)nc2c1c(=O)n(C)c(=O)n2C`, the Potency result was “inactive”. With `CCOc1ccc(C(C)NC(=O)c2cccs2)cc1OCC` (stereo unspecified), the Potency result is “inactive”. With `Cc1cccc(/C=C(\C(=O)C(=O)O)c2ccc3ccccc3n2)c1`, the Potency entry is “inactive”. Next, `CC1=CC(=C(C#N)c2nc3ccccc3s2)C=C(C)N1c1ccc(F)cc1F`: “inactive”; `CCN(CC)CCNc1ccc(C)c2sc3ccc(O)cc3c(=O)c12`: 33.6 µM (active).

Regarding `COc1ccc(OC)c(/C=C2\Oc3cc(OCC(=O)N4CCC(C(=O)O)CC4)ccc3C2=O)c1`, the Potency entry was “inactive”. Regarding `Oc1ncc(I)cc1I`, the Potency entry was “inactive”.

Turning to `CCNc1nc(SCC(N)=O)nc2sc3c(c12)CCN(C)C3`, the Potency entry was “inactive”. The value for `Cc1ccc2nc(N3CCN(CCO)CC3)nc(-c3ccccc3)c2c1` was “inactive”.

Take `O=C1c2ccccc2S(=O)(=O)c2cc(N3CCC4(CC3)OCCO4)ccc21`: the Potency entry is “inactive”. Regarding `c1ccc(N=NC2=NN(c3ccccc3)CS2)cc1`, the Potency was 7.08 µM (active).

Take `O=C(NCCCn1ccnc1)C(=O)NCC1OCCN1S(=O)(=O)c1ccc(F)cc1` (stereo unspecified): the Potency result is “inactive”. In the case of `C=Cc1ccc(Cn2c(C(=O)O)c(CNCCc3ccco3)c3ccc(C)cc32)cc1`, the Potency is 22.4 µM (active). With `COc1ccc(Br)cc1/C=C/C(=O)NC(=S)Nc1ccc(Cl)c(C(=O)O)c1`, the Potency entry is “inactive”. `COc1ccc(NC(=O)CC2Sc3ncnn3C2=O)cc1` (stereo unspecified): the Potency is 39.8 µM (active). `CSc1ccc(NC(=O)NCCCN2CCC(Cc3ccccc3)CC2)cc1`: the Potency is 39.8 µM (active).

In the case of `CC(C)(C)c1ccc(C(=O)NCCn2c(N)c(C#N)c3nc4ccccc4nc32)cc1`, the Potency result is “inactive”. The value for `C=Cc1ccc(Cn2c(C(=O)O)c(CNC3CCCC3)c3ccc(C)cc32)cc1` was 44.7 µM (active).

For `CCOc1ccc(CN(C)CC(=O)Nc2cccc3ccccc23)cc1OC`, the Potency result is “inactive”.

With `COc1ccc(Cl)cc1NC(=O)CCS(=O)(=O)c1cccc2nonc12`, the Potency entry is “inactive”. Next, `O=C(c1cnn(-c2ccc(Cl)cc2)c1)c1ccccc1O`: “inactive”. As for `COc1cc(/C=C/c2onc(C)c2[N+](=O)[O-])cc(OC)c1OC`, the Potency result was “inactive”.

Turning to `O=C1c2ccccc2C(=O)c2c(NCCCN(CCO)CCO)cccc21`, the Potency was 26.7 µM (active).

Turning to `Cc1ccccc1N1CCN(C2CCCN(C(=O)CSc3ccccn3)C2)CC1` (stereo unspecified), the Potency entry was “inactive”. On to `C[C@H](c1ccccc1)N1C[C@@H](COCc2ccccc2)Oc2cc(N3CC[C@H](N(C)C)C3)ccc2S1(=O)=O`, for which the Potency was 39.8 µM (active). The value for `O=C1Nc2cc(C(=O)N3CCOCC3)ccc2S/C1=C/c1ccccc1F` was “inactive”; that for `CCOC(=O)c1sc(NC(=O)CCN2CCN(C)CC2)c(C(=O)OCC)c1C` was “inactive”. Next, `Cc1c(CCC(=O)NC2CC2)c(=O)oc2cc(O)ccc12`: “inactive”; `CCOc1ccc(C(=O)CCN2CCOCC2)cc1`: 39.8 µM (active). Next, `O=C(O)c1ccc(COc2ccc3ccccc3c2/C=C2/NC(=O)N(Cc3ccc(F)cc3)C2=O)cc1`: “inactive”; `Cc1ccc(N(Cc2cc3ccccc3nc2O)C(=O)c2cccs2)cc1`: “inactive”.

In the case of `Cc1ccc(NCC(=O)N/N=C/c2cccc(Br)c2)cc1`, the Potency entry was “inactive”.

Regarding `O=c1oc2c(O)cccc2cc1-c1nc2ccccc2[nH]1`, the Potency result is “inactive”. Next, `COc1cc(/C=C(\C#N)c2nc3ccccc3[nH]2)cc(Cl)c1OCc1ccccc1Cl`: “inactive”; `C=CC[C@@H](CC(=O)N(CCO)Cc1ccccc1)C(=O)N[C@H](COC(=O)[C@@H](CC=C)Cc1ccc(F)cc1)Cc1ccccc1`: 28.2 µM (active); `CC(=O)CC1OC(O)=C(Br)/C1=N/Cc1ccccc1` (stereo unspecified): 20 µM (active). The value for `CC1=C(C(=O)N2CCCCCC2)CC(CC(=O)NCCCCc2ccccc2)C(=O)N1Cc1ccccc1` (stereo unspecified) was 35.5 µM (active); that for `CN(C)CCN(C(=O)C1CCCCC1)c1nc2cc3c(cc2s1)OCCO3` was “inactive”; that for `O=C(NC1CCCc2ccccc21)c1ccccc1Cl` (stereo unspecified) was “inactive”. Consider `Cc1nonc1CC(=O)N1CCCC(C(=O)c2ccc(Cl)cc2)C1` (stereo unspecified), for which the Potency result is “inactive”.

Turning to `CC(=O)NNC(=O)c1sc(=S)n2c1[nH]c(=O)c1sccc12`, the Potency result is “inactive”. As for `COCCOC(=O)c1c(N)n(CCCN2CCOCC2)c2nc3ccccc3nc12`, the Potency result is “inactive”. On to `COc1ccc(-n2cccc2/C=C/[N+](=O)[O-])cc1`, for which the Potency is 31.6 µM (active). The value for `O=C(N/N=C/c1cc(Cl)cc([N+](=O)[O-])c1O)c1ccccc1NS(=O)(=O)c1cccs1` was “inactive”. The value for `Cc1cccc(C(=O)NCC(=O)N2CC=C(c3ccccc3)CC2)c1` was “inactive”; that for `CCCC(=O)N(Cc1cc2cc(OC)ccc2nc1O)c1ccccc1OC` was “inactive”; that for `Cc1ccc2[nH]c(NC3=NC(=O)c4ccccc43)nc2c1` was “inactive”. Next, `CC(=O)c1cc2c(s1)-c1cc(F)ccc1OC2`: “inactive”.

In the case of `CN1CCC(N(C)C(=O)c2sc3cc(F)ccc3c2Cl)CC1`, the Potency result is “inactive”. Next, `Cc1ccc2nc(Cn3cc(C(F)(F)F)cc(Cl)c3=O)cc(=O)n2c1`: “inactive”.

With `CC(Oc1cc(F)ccc1[N+](=O)[O-])C(=O)Nc1ccc(S(=O)(=O)N2CCCC2)cc1` (stereo unspecified), the Potency entry is “inactive”. Next, `CCCCCCNC(=O)O[C@H]1CN(C(=O)OC(C)C)N(C(=O)OC(C)C)[C@@H]2CN(S(=O)(=O)c3ccc(C)cc3)C[C@]12O`: 22.4 µM (active); `O=C(CCl)N1CCN2C(=O)c3ccccc3C12c1ccc(Cl)cc1` (stereo unspecified): 21.2 µM (active); `CCN(CC)CCCNC(=O)CSc1nc(C)cc(C)n1`: “inactive”. As to `COc1ccc(-c2cc(=O)oc3c(C)c(O)ccc23)cc1`, the Potency result is “inactive”. Regarding `O=C(c1ccccc1)c1ccc2nc(-c3ccco3)c(-c3ccco3)nc2c1`, the Potency result was “inactive”. Consider `Cc1cccc(C)c1Nc1sc(C(=O)c2ccccc2)c(N)c1C(=O)Nc1ccc(F)cc1`, for which the Potency was 28.2 µM (active). Consider `N#C/C(=C\c1cc(Cl)cc(Cl)c1O)C(=O)NC1CCCCC1`, for which the Potency result is “inactive”. Next, `Cn1cnc([N+](=O)[O-])c1S(=O)(=O)Oc1ccccc1`: 28.2 µM (active). Consider `CCN(CC)c1cc(C)c2cc(NC(=O)c3cc(OC)cc(OC)c3)ccc2n1`, for which the Potency is 35.5 µM (active).

Turning to `O=S(=O)(c1ccc(S)nc1)N1CCCCCC1`, the Potency result was “inactive”. For the compound `CC(=O)Nc1cccc(C(=O)NC2CCCc3c2cnn3-c2ccc(C(C)(C)C)cc2)c1` (stereo unspecified), the Potency was 8.91 µM (active). The value for `Cc1c2c(n3c(nc4ccccc43)c1C#N)N(CCN1CCOCC1)CC2` was “inactive”; that for `COc1ccc(CC2(CO)CCN(Cc3ccc4c(c3)CCO4)CC2)cc1` was “inactive”; that for `SC1=C2CCCCCC2=NC2(CCCCCC2)S1` was 44.7 µM (active). `Cc1nn(Cc2ccccc2)c(C)c1C(=O)N1CCN(S(=O)(=O)/C=C/c2ccccc2)CC1`: the Potency result is “inactive”. Next, `O=C(NN/C=C1\C(=O)N(c2ccccc2Cl)C(=O)c2ccccc21)c1cccnc1`: “inactive”; `CCC(=O)c1cc2c(C)cc(=O)oc2c(C)c1OC(=O)C(C)C`: “inactive”; `COC(=O)c1ccc(COc2ccccc2OC)o1`: “inactive”. The value for `Cc1ccc(-c2ccc(CN3C(CC(C)C)C(=O)N(Cc4cn(CCC5OCCCO5)nn4)CCS3(=O)=O)cc2)cc1` (stereo unspecified) was 20 µM (active); that for `O=C(COC(=O)COc1cccc2ccccc12)NCC(F)(F)F` was “inactive”; that for `Fc1cccc(CNCc2ccc3c(c2)OCO3)c1` was “inactive”. The value for `Cc1ccc(S(=O)(=O)N2CCOCC2)cc1NC(=O)COC(=O)CNC(=O)c1ccc(C(C)(C)C)cc1` was “inactive”. For `CCN1C(=O)N(CC)C2C1N(CO)C(=O)N2CO` (stereo unspecified), the Potency result was “inactive”. As for `CCCCn1c(C2CCCCC2)nc2cc3nc(O)c(C(C)C)nc3cc21`, the Potency was 35.5 µM (active). On to `CCOC(=O)c1sc2nc(C)nc(Nc3ccc(OC)c(OC)c3)c2c1C`, for which the Potency entry was “inactive”.

Consider `CN(/N=C/c1ccc(Br)o1)C1=NS(=O)(=O)c2ccccc21`, for which the Potency result was “inactive”. The value for `CCCn1c(/C=C/c2cc[n+](C)cc2)nc2ccccc21` was “inactive”; that for `CCOc1ccccc1N(C)C(=O)c1cc2c(=O)n(CC)c3ccccc3c2s1` was 39.8 µM (active); that for `O=C(NCC(=O)N1CCC2(CC1)NCCc1[nH]cnc12)c1cccc(Cl)c1` was “inactive”. The value for `Clc1ccc(-c2nc(N3CCCCC3)nc3ccccc23)cc1` was “inactive”; that for `Cc1onc(-c2c(Cl)cccc2Cl)c1C(=O)NNC(=O)c1c(-c2c(Cl)cccc2Cl)noc1C` was “inactive”. Turning to `O=C(OCC(=O)N1CCCC1=O)C1CCN(S(=O)(=O)c2ccc(Cl)c(C(F)(F)F)c2)CC1`, the Potency result is “inactive”. For the compound `Cc1ccc2nc3c(cc(C(=O)NCC4CCCO4)c(=N)n3CC3CCCO3)c(=O)n2c1` (stereo unspecified), the Potency result is “inactive”. As to `Cc1ccc(-n2nc(C)c(C(=O)NCCCN3CCN(c4ccc(F)cc4)CC3)c2-n2cccc2)cc1`, the Potency was 25.1 µM (active). In the case of `Nc1[nH]c(C(=O)c2ccccc2)c(-c2ccc(Cl)c(F)c2)c1C(=O)NCCc1c[nH]c2ccccc12`, the Potency is 35.5 µM (active). In the case of `CCOc1ccc(C(CC(=O)O)NC(=O)C(c2ccccc2)c2ccccc2)cc1OC` (stereo unspecified), the Potency entry was “inactive”. The value for `Cc1ccc(O)c(C(=O)c2cc(C#N)c(=O)n(-c3nccs3)c2)c1` was “inactive”; that for `Nc1c(C(=O)NCCN2CCOCC2)c2nc3ccccc3nc2n1-c1cccc(F)c1` was “inactive”; that for `CCOC(=O)c1ccc(-c2ccc(/C=C(\C#N)C(=O)NCC3CCCO3)o2)cc1` (stereo unspecified) was “inactive”. Regarding `CC(C)(C)C(=O)Nc1ccc(C(=O)Nc2cccc(Oc3ccc(C(=O)O)c(C(=O)O)c3)c2)cc1`, the Potency result is “inactive”. Regarding `CCOc1ccc(C2C(C(=O)OC)=CN(CCOC)C=C2C(=O)OC)cc1`, the Potency result was “inactive”. The value for `Cc1cc(C)c2ccc(N)nc2c1O` was 39.8 µM (active); that for `N#C/C(=C\c1ccc(N2CCCCC2)o1)C(=O)Nc1cccc(Br)c1` was “inactive”; that for `Cc1nc(COc2ccccc2Cl)sc1-c1ccnc(N)n1` was “inactive”. The value for `O=C(O)c1ccc(CNCc2ccccc2F)cc1` was “inactive”.
